Drawing on PubChem BioAssay (NCI), this text covers growth for 6 compounds.

About 83,000 compounds went through this panel and 20% of them were active in at least one assay; those are over-represented in the sample as a whole.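 Assay: single dose, 48 h. Readout: percent growth (0 = no net growth; negative = cell death). Active: <10.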 Unmarked numbers belong to inactive results. Active and inactive are the calls of the source.

Some test systems named below: SK-MEL-2 melanoma; EKVX NSCLC; SN12C renal; UO-31 renal; TK-10 renal; ACHN renal; CAKI-1 renal; A498 renal; CCRF-CEM leukemia; MOLT-4 leukemia; SR leukemia; RPMI-8226 leukemia; OVCAR-8 ovarian; OVCAR-5 ovarian; SK-OV-3 ovarian; IGROV1 ovarian; OVCAR-3 ovarian; HS 578T breast; NCI/ADR-RES ovarian.
What all share (test): NCI-60 one-dose screen, 48 h (100 = growth as untreated, 0 = no growth, -100 = all killed)
Holding throughout (conditions): 10 µM unless noted

In the case of `COc1ccc(/C=C/C=C\C(=O)c2ccc(-n3ccnc3)cc2)cc1`, the growth is 108% in the experiment on SK-MEL-2 melanoma; 96.6% in the experiment with EKVX NSCLC; 90.7% in the experiment on SN12C renal; 73.9% with UO-31 renal; 96.3% with TK-10 renal; 94.4% with ACHN renal. In addition, the growth in the experiment with CAKI-1 renal was 90.9%; with A498 renal it was 73.3%; in the experiment on CCRF-CEM leukemia it was 80.2%; in the experiment with MOLT-4 leukemia, 75%; in the experiment with SR leukemia, 82.1%; with RPMI-8226 leukemia, 71.5%. Besides, the growth with OVCAR-8 ovarian was 86.4%; in the experiment on OVCAR-5 ovarian it was 103%; with SK-OV-3 ovarian, 97%; with IGROV1 ovarian, 93.5%; in the experiment on OVCAR-3 ovarian, 96.7%; in the experiment on HS 578T breast, 91.1%. Moreover, the growth in the experiment with NCI/ADR-RES ovarian was 104%.

In the case of `O=C(N/N=C\c1cc(Cl)ccc1O)N/N=C/c1cc(Cl)ccc1O`, the growth is 70.6% with SK-MEL-2 melanoma; 69.4% with EKVX NSCLC; 66.8% in the experiment with SN12C renal; 17.3% in the experiment on UO-31 renal; 55.4% in the experiment with TK-10 renal; 27.5% with ACHN renal. Moreover, the growth was 60.2% in the experiment on CAKI-1 renal; 80.3% in the experiment on A498 renal; 27.4% in the experiment with CCRF-CEM leukemia; 43.2% with MOLT-4 leukemia; 35.4% in the experiment with SR leukemia; 29.4% with RPMI-8226 leukemia. In addition, the growth in the experiment on OVCAR-8 ovarian is 43.4%; in the experiment on OVCAR-5 ovarian, 75.6%; in the experiment with SK-OV-3 ovarian, 73.7%; in the experiment with IGROV1 ovarian, 49.1%; with OVCAR-3 ovarian it was 10.2%; in the experiment with HS 578T breast it was 34.6%. In the experiment on NCI/ADR-RES ovarian, the growth is 16%.

As to `CC(C)[C@H]1CCC2=C3CC[C@]45OC(=O)[C@@]6(CCC(C)(C)C[C@H]64)CC[C@@]5(C)[C@]3(C)CC[C@@]21C`, the growth with SK-MEL-2 melanoma is 74.9% [100 µM]; in the experiment on EKVX NSCLC, 88.3% [100 µM]; with SN12C renal, 70.6% [100 µM]; in the experiment on UO-31 renal, 67.9% [100 µM]; in the experiment with TK-10 renal it was 101% [100 µM]; with ACHN renal, 72.4% [100 µM]. The growth with CAKI-1 renal was 53.7% [100 µM]; in the experiment on A498 renal it was 103% [100 µM]; in the experiment on CCRF-CEM leukemia, 49.7% [100 µM]; with MOLT-4 leukemia it was 26.5% [100 µM]; in the experiment with SR leukemia, 60.3% [100 µM]; in the experiment with RPMI-8226 leukemia, 58.2% [100 µM]. The growth with OVCAR-8 ovarian was 70.3% [100 µM]; in the experiment on OVCAR-5 ovarian, 107% [100 µM]; in the experiment with SK-OV-3 ovarian it was 75.3% [100 µM]; with IGROV1 ovarian it was 61% [100 µM]; in the experiment on OVCAR-3 ovarian it was 80.2% [100 µM]; with HS 578T breast, 61.6% [100 µM]. In the experiment with NCI/ADR-RES ovarian, the growth was 81.9% [100 µM].

In the case of `Clc1ccc(/C=N/Nc2nc3ccccc3s2)c(Cl)c1`, the growth in the experiment on SK-MEL-2 melanoma is 112%; in the experiment on EKVX NSCLC, 66.9%; in the experiment with SN12C renal, 95.3%; with UO-31 renal, 68.2%; in the experiment with TK-10 renal it was 95.4%; in the experiment with ACHN renal, 82.8%. The growth is 82% in the experiment on CAKI-1 renal; 81.6% in the experiment on A498 renal; 80.5% in the experiment on CCRF-CEM leukemia; 98.4% in the experiment with MOLT-4 leukemia; 91% with SR leukemia; 91.2% in the experiment on RPMI-8226 leukemia. Besides, the growth in the experiment on OVCAR-8 ovarian is 79.3%; with OVCAR-5 ovarian, 103%; in the experiment on SK-OV-3 ovarian, 74%; with IGROV1 ovarian, 67%; in the experiment with OVCAR-3 ovarian it was 87.3%; in the experiment with HS 578T breast, 84.8%. Besides, in the experiment on NCI/ADR-RES ovarian, the growth is 89.7%.

`CC[C@]12C=CCN3CC[C@@]4(c5ccc(OC)cc5N(C)[C@H]4[C@@](O)(C(=O)OC)[C@@H]1OC(=O)CCC(=O)N[C@H](Cc1c[nH]c4ccccc14)C(=O)OC)[C@@H]32`: the growth was -48.8% [100 µM] (active) in the experiment on SK-MEL-2 melanoma; -58.7% [100 µM] (active) in the experiment on EKVX NSCLC; -68.7% [100 µM] (active) with SN12C renal; -55.5% [100 µM] (active) with UO-31 renal; -38.7% [100 µM] (active) in the experiment on TK-10 renal; -64.7% [100 µM] (active) in the experiment on ACHN renal. Also, the growth was -71% [100 µM] (active) in the experiment on CAKI-1 renal; -49.9% [100 µM] (active) in the experiment with A498 renal; 7.07% [100 µM] (active) in the experiment with CCRF-CEM leukemia; -12.4% [100 µM] (active) in the experiment on MOLT-4 leukemia; 26% [100 µM] in the experiment on SR leukemia; 0.693% [100 µM] (active) in the experiment with RPMI-8226 leukemia. Further, the growth was 0.282% [100 µM] (active) in the experiment with OVCAR-8 ovarian; -58.1% [100 µM] (active) in the experiment with OVCAR-5 ovarian; -18.1% [100 µM] (active) in the experiment on SK-OV-3 ovarian; -38.7% [100 µM] (active) in the experiment on IGROV1 ovarian; -48.8% [100 µM] (active) in the experiment with OVCAR-3 ovarian; -43.8% [100 µM] (active) with HS 578T breast. The growth in the experiment with NCI/ADR-RES ovarian was -30.7% [100 µM] (active).

Consider `CC(C)=CCC[C@](C)(O)[C@H]1CC[C@]2(C)[C@@H]1CC[C@@H]1[C@@]3(C)CC[C@H](OC(=O)CCC(=O)O)C(C)(C)[C@@H]3CC[C@]12C`, for which the growth was -13.1% [100 µM] (active) in the experiment with SK-MEL-2 melanoma; 45.3% [100 µM] in the experiment with EKVX NSCLC; 15% [100 µM] in the experiment on SN12C renal; 19.5% [100 µM] in the experiment with UO-31 renal; 49.6% [100 µM] in the experiment on TK-10 renal; 21.4% [100 µM] with ACHN renal. The growth is 21.4% [100 µM] in the experiment on CAKI-1 renal; 40.1% [100 µM] with A498 renal; 3.55% [100 µM] (active) in the experiment on CCRF-CEM leukemia; 5.86% [100 µM] (active) in the experiment on MOLT-4 leukemia; 29% [100 µM] with SR leukemia; 9.12% [100 µM] (active) in the experiment on RPMI-8226 leukemia. Moreover, the growth is 24.7% [100 µM] in the experiment on OVCAR-8 ovarian; 41.7% [100 µM] in the experiment on OVCAR-5 ovarian; 42.4% [100 µM] in the experiment on SK-OV-3 ovarian; 15.3% [100 µM] in the experiment on IGROV1 ovarian; -32.1% [100 µM] (active) in the experiment with OVCAR-3 ovarian; 41.2% [100 µM] in the experiment with HS 578T breast. For the same compound, the growth in the experiment on NCI/ADR-RES ovarian was 29.9% [100 µM].
